# Beta apoptosis = inhibitors of cytokine-induced beta cell apoptosis, primary screen, luminescence; AID 435005, 2010; protection from apoptosis, % (no concentration beside the values); INS-1E cytokine-induced death, ATP luminescence, 48 h; percent of positive-control rescue, neutral wells zero; 300,000 tested, 0.8% active;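 active = Every replicate reaches about 75%, or at least half do and their mean reaches it too, limit read from the data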;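 note: 0% = cytokine-treated negative control wells and 100% = positive control rescue; higher means more ATP so stronger rescue from cytokine killing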
# CSC inhib = cancer stem cell viability inhibitors, primary screen, luminescence; inhibition, % at 7.5 µM; AID 2717, 2010; cancer stem cell-like cells viability; 300,000 tested, 1.1% active; in the data active = inhibition above about 75%; tested in HMLE shEcad cells
# PP1 counter = PP1-alpha phosphatase inhibitors, primary screen, counter-screen for PP5 inhibitor project, biochemical, fluorescence, OMFP substrate, single point; inhibition, % at 6.7 µM; purified PP1alpha; AID 2235, 2010; 320,000 tested, 0.9% active;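 active = inhibition above the mean inhibition of all tested compounds plus 3 SD, computed separately for each screening campaign, cut at about 15% in these data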
# SKKanGAS inh = S. pyogenes SKKanGAS growth inhibitors in kanamycin, primary screen, streptokinase expression inhibitor project, SKKanGAS strain, BacTiter-Glo luminescence | 6 h | inhibition, % at 7.5 µM | 300,000 tested, 1.3% active | AID 1662, 2009;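 active = mean replicate score, as percent of positive control median, at least 50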;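 note: strain carries kanamycin resistance gene driven by streptokinase promoter and grows in 40 µg/ml kanamycin; loss of luminescence reflects streptokinase promoter inhibition or plain growth inhibition; 0% = median of DMSO wells and 100% = positive control at its reference dose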
# PP5 primary = PP5 phosphatase inhibitors, primary screen, biochemical, fluorescence; Serine/threonine-protein phosphatase 5 (Homo sapiens), P53041; purified PP5c, OMFP substrate fluorescence; inhibition, % at 6.7 µM; 320,000 tested, 0.18% active;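 active = inhibition above the campaign's mean inhibition across all tested compounds plus 3 SD, cut at about 9.5% in these data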;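 note: 0% = DMSO only and 100% = 100 µM cantharidin control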
# Target sequence (P53041 whole entry, looked up): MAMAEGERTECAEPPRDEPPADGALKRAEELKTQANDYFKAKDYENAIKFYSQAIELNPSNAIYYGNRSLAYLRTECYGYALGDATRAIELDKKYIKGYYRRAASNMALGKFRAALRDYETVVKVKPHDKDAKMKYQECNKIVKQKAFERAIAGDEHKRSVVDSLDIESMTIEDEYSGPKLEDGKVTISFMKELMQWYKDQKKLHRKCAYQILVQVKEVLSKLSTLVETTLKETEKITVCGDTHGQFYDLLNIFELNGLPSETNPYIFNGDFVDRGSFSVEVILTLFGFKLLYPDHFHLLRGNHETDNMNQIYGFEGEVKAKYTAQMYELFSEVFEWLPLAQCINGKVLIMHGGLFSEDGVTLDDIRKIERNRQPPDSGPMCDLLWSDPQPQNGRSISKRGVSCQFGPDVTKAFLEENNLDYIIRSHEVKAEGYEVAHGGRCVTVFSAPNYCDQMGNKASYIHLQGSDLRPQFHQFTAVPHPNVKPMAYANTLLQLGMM
# Starred values were filed as active, the others as inactive; . = no result shown. An excerpt weighted towards active compounds, which were near 3.1% of everything screened.
SMILES,Beta apoptosis,CSC inhib,PP1 counter,SKKanGAS inh,PP5 primary
Oc1ccc(Cl)cc1Cc1cc(Cl)ccc1O,24.3,114.4*,2.8,18.6,4.9
Cn1c(-c2ccccc2)cc(=O)c2ccccc21,-4.6,6.3,-3.7,-4.0,-2.3
COc1ccc(-n2c(SCC(=O)Nc3ccccc3C)nc(O)c(Cc3ccccc3)c2=O)cc1,-5.4,-13.1,-3.5,1.4,0.9
COc1ccc(OC)c(Nc2cc3ccccc3c(=O)[nH]2)c1,7.3,7.4,0.6,7.6,8.7
O=C(Nn1c(C2CCCCC2)nc2ccccc2c1=O)c1ccc([N+](=O)[O-])cc1Cl,1.3,1.0,17.0*,-3.4,0.7
CCOC(=O)c1c(C)n(C)c2cc(Br)c(OC)cc12,-7.7,.,-3.1,-12.8,2.4
O=S(=O)(c1ccc(F)c(F)c1F)N1CCN(c2ncnc3sccc23)CC1,86.7*,40.5,.,.,.
O=C1C(Cl)=C(Nc2ccc(O)cc2)C(=O)c2ccccc21,5.8,124.2*,2.2,19.9,1.2
O=C(Cc1ccc(Cl)cc1)c1c[nH]c(C(=O)NCc2cccnc2)c1,106.5*,12.6,1.8,-3.9,-0.2
Cc1ccc(NC(=O)C2CCC(CNC(=O)[C@@H]3Cc4ccccc4CN3)CC2)c(C)c1 (stereo not given in full),-7.6,-9.8,-1.9,-0.3,1.3
CSc1cccc(NC(=S)NC(=O)CCc2ccccc2)c1,-1.4,36.1,5.2,59.8*,5.7
Cc1cccc2[nH]c(CN(C)Cc3nc(CC4CC4)no3)nc12,-10.9,4.2,3.2,-3.3,-0.5
COc1ccc(NS(=O)(=O)c2ccc(OC)c(N(C)S(=O)(=O)c3ccc(Cl)cc3)c2)cc1,101.3*,-6.1,5.0,26.8,5.0
CCCCN(C(=O)COc1ccc(C)cc1OC)c1c(N)n(CCC)c(=O)[nH]c1=O,2.5,-0.7,0.4,-6.3,-2.0
CCN(CC)C(=O)CSc1nc(OC)cc(=O)[nH]1,-1.1,-1.4,-1.6,5.3,2.0
COc1ccc(-c2oc3ccc(N4CCOCC4)cc3c2C#CC2(O)CCCCC2)cc1,.,13.5,-0.1,69.2*,8.1
O=S(=O)(c1ccc2nc(N3CCN(c4ccccc4F)CC3)ccc2c1)N1CCCCC1,-1.7,-13.1,-1.5,6.3,-2.4
Cc1ccc(-n2nc(C)c(=O)c(-c3ccccc3)c2NC(=O)C(C)C)cc1,-1.1,-7.1,-2.1,-0.4,0.5
CCC(C(=O)N1CCOCC1)n1c2ccccc2c2nc(=O)cc(C)n21 (stereo not given),-1.9,-5.1,1.7,-10.2,4.0
Cc1ccc(NC(=O)c2ccccc2NS(=O)(=O)c2ccc(F)cc2)cc1S(=O)(=O)N1CCCCC1,35.7,51.4,13.9,60.2*,4.4
COc1ccccc1OCCCn1c(C)c(C#N)c2ccccc21,0.8,-7.9,3.1,61.8*,2.4
O=C(c1ccc([N+](=O)[O-])s1)N1CCN(c2cccc(Cl)c2)CC1,91.9*,37.2,-6.9,6.5,-2.5
CC(C)(C)NC(=O)C(c1ccncc1)N(Cc1ccc(F)cc1)C(=O)c1ccc(-c2ccccc2)[nH]1 (stereo not given),9.4,8.4,2.5,13.5,-0.3
COc1ccc(N2C(=O)N3[C@@H]4c5ccccc5OC[C@@H]4[C@@H](c4ccccc4)[C@@]3(C)C2=O)cc1,-2.8,-22.0,.,.,.
COc1cc(C(=O)N/N=C/c2ccsc2C)cc(OC)c1OC,19.7,75.6*,-2.9,0.3,5.1
SMILES,Beta apoptosis,CSC inhib,PP1 counter,SKKanGAS inh,PP5 primary
Cc1cccc(Nc2nc(-c3ccc(O)cc3O)cs2)n1,-0.6,96.5*,0.3,-2.1,3.7
Cc1ccc(-n2c(N)c(-c3nc4ccccc4n3C)sc2=S)cc1,5.6,.,-0.7,50.3*,0.6
O=C(COC(=O)CCC1CCCC1)Nc1ccccc1Sc1ccccc1,-2.4,6.1,-1.5,80.2*,2.1
COc1ccccc1CCNC(=O)C(=O)NCC1OCCN1S(=O)(=O)c1ccc(OC)c(OC)c1 (stereo not given),-9.6,5.2,2.3,-4.1,1.8
Cc1ccccc1C(=O)NC1CC2CCCC(C1)N2C(=O)Nc1ccccc1 (stereo not given),1.8,-13.5,-3.2,-0.7,0.5
Cc1ccc(S(=O)(=O)NCC(=O)OCC(=O)N2N=C(c3ccc(Cl)cc3)CC2c2ccco2)cc1C (stereo not given),7.1,-17.6,7.2,70.1*,4.3
CCn1c(SCC(=O)Nc2ccc(OC)cc2)nc2nc3c(cc2c1=O)CCCC3,145.6*,57.5,-4.8,5.5,1.2
COc1ccc(C(CNS(=O)(=O)c2cccc(F)c2)N2CCCC2)cc1 (stereo not given),-4.5,1.0,.,.,.
Cc1ccccc1CN(C)CC(=O)Nc1ccccc1-c1ccccc1,-1.9,59.9,-1.4,53.4*,2.3
COc1ccc2[nH]c(C)c(-c3csc(N)n3)c2c1,-3.8,-9.4,-2.6,4.9,1.8
COc1cc(CNC(C)c2ccccc2)cc(Br)c1OCc1ccccc1 (stereo not given),18.0,111.7*,8.6,7.7,3.4
Cc1cc(C)nc(SCC(=O)Nc2ccc(Br)cn2)n1,1.9,-16.3,-1.1,0.2,1.8
COC(=O)c1c(-c2ccc(C(C)(C)C)cc2)csc1NC(=O)C1C2CCC(O2)C1C(=O)O (stereo not given),-5.8,-14.5,-0.7,24.7,7.1
O=c1c2ccccc2nc(-c2ccc(Cl)cc2Cl)n1O,-3.0,22.7,3.2,13.1,0.7
CCCCN(CCCC)C1=Nc2ccccc2N/C1=C(/C#N)C(=O)OCC,5.4,-8.9,-1.1,72.1*,2.1
Cc1nnc(SCC2=C(C(=O)O)N3C(=O)C(NC(=O)Cn4ncc(Cl)c4C)C3SC2)s1 (stereo not given),-15.2,-9.1,-5.2,105.6*,-1.4
COc1ccc(OC2C(=O)N(Cc3ccc4c(c3)OCO4)C2c2sccc2C)cc1 (stereo not given),10.3,117.0*,1.6,-6.2,4.1
CC(=O)c1ccc(-c2ccc(/C=C(/Sc3n[nH]c(C)n3)C(=O)O)o2)cc1,6.0,0.2,16.3*,34.0,1.5
CC(C)(C)C(=O)Nc1ccc(C(=O)N/N=C/c2ccccc2OC(=O)c2ccccc2)cc1,86.7*,-11.2,2.8,10.7,3.1
COc1ccc(N2CCN(C(=O)COC(=O)c3oc4ccccc4c3C)CC2)cc1,2.4,.,0.2,.,3.0

# Screening data deposited in PubChem by several laboratories.
